What all share (assay): DAPPL (digital affinity profiling via proximity ligation, sequencing); 10 mM Tris-HCl pH 7.5, 50 mM NaCl, 1 mM DTT, 4% glycerol, room temperature, 30 min; GST-TFs on glutathione beads, 16-mer random dsDNA library, 0.1% formaldehyde crosslink after washing; high values mean tight binding
In one assay the target is T1, FEV (Homo sapiens, UniProt Q99581 1-238).
T1 sequence: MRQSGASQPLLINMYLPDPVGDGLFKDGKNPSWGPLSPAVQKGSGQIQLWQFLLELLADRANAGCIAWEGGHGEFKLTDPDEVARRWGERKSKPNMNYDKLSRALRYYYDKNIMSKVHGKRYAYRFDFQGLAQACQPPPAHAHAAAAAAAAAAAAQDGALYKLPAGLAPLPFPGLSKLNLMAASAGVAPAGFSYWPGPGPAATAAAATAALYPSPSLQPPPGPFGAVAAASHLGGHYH
The following applies: protein: recombinant; tags: N-terminal GST; dsDNA, one strand shown. In outline:
(§1)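 Human transcription factors were made in yeast as GST fusions, captured on glutathione beads and barcoded with DNA. With a tag-only sample included, the pool was incubated with 200 nmole of a random double-stranded 16-mer DNA library in Tris/NaCl/DTT/glycerol buffer at room temperature for 30 min, then crosslinked with 0.1% formaldehyde after washing, ligated by proximity, amplified and sequenced. For binding signal, each hexamer's read frequency for a factor is divided by its frequency for the tag-only sample.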

A further assay concerns the target ETV5 (Homo sapiens, UniProt P41161 1-510). The settings on record: protein: recombinant; tags: N-terminal GST; dsDNA, one strand shown. In outline: as §1
Another assay has as its target HSF1 (Homo sapiens, UniProt Q00613 1-529). The settings on record: protein: recombinant; tags: N-terminal GST; chain copies: 3; dsDNA, one strand shown. In outline: as §1
A further assay has as its target T2, SPIC (Homo sapiens, UniProt Q8N5J4 1-248).
T2 sequence: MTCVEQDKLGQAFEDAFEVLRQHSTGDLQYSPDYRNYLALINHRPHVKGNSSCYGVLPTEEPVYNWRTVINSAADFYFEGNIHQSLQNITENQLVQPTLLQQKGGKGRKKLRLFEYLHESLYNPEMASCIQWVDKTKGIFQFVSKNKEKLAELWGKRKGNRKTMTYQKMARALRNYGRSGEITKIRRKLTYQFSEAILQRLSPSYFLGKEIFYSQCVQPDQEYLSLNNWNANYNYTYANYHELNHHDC
The following applies: protein: recombinant; tags: N-terminal GST; dsDNA, one strand shown. Summed up: as §1

The next assay addresses ELF4 (Homo sapiens, UniProt Q99607 1-663). The following applies: protein: recombinant; tags: N-terminal GST; dsDNA, one strand shown. In outline: as §1
The next assay concerns the target T3, ELK4 (Homo sapiens, UniProt P28324-2 1-405).
T3 sequence: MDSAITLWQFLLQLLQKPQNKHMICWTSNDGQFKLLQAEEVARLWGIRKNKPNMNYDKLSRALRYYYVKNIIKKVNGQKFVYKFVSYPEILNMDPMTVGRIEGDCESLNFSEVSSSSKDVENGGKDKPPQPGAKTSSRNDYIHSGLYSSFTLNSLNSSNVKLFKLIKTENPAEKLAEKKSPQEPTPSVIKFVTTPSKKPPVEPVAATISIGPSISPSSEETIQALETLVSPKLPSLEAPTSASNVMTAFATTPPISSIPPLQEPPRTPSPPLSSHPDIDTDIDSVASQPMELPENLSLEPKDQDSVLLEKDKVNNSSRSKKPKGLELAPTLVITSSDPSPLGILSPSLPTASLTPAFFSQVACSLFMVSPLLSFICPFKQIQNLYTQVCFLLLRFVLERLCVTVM
The settings on record: protein: recombinant; tags: N-terminal GST; dsDNA, one strand shown. In outline:
as §1

A further assay has as its target T4, ETV2 (Homo sapiens, UniProt O00321 1-342).
T4 sequence: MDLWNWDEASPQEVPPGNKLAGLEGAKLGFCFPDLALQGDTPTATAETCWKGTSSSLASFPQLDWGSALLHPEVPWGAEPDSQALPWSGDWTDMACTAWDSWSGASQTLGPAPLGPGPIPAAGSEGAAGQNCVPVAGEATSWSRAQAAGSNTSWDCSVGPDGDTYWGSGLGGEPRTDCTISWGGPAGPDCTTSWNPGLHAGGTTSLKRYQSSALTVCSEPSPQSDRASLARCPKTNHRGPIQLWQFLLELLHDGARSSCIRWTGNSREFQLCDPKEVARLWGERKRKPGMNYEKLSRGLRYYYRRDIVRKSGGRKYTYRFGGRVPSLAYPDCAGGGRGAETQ
The settings on record: protein: recombinant; tags: N-terminal GST; dsDNA, one strand shown. In outline:
as §1

A further assay addresses T5, ELF3 (Homo sapiens, UniProt P78545 1-371).
T5 sequence: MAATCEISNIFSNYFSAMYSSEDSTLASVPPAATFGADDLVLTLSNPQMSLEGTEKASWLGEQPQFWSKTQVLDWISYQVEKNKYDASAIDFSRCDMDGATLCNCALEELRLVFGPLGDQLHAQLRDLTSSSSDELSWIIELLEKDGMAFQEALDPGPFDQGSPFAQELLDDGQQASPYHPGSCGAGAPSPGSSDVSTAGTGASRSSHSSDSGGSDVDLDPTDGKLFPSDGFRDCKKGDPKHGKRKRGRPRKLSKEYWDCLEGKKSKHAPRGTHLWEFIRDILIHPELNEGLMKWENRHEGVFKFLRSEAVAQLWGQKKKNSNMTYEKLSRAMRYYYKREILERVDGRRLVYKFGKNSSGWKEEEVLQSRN
The following applies: protein: recombinant; tags: N-terminal GST; dsDNA, one strand shown. In outline: as §1

In another assay the target is CRX (Homo sapiens, UniProt O43186 1-299). The settings on record: protein: recombinant; tags: N-terminal GST; dsDNA, one strand shown. Summed up: as §1
Sequence of CRX (O43186 whole entry): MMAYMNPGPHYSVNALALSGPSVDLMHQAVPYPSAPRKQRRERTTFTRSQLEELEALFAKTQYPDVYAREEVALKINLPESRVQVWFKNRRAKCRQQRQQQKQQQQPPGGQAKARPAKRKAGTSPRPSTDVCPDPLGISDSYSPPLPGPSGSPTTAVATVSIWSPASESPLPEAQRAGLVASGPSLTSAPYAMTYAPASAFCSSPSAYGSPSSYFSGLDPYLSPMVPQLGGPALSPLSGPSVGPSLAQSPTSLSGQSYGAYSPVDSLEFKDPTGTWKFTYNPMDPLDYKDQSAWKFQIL
Another assay has as its target ETV1 (Homo sapiens, UniProt P50549 1-477). The settings on record: protein: recombinant; tags: N-terminal GST; dsDNA, one strand shown. Summed up:
as §1

In another assay the target is T6, ERF (Homo sapiens, UniProt P50548 1-548).
T6 sequence: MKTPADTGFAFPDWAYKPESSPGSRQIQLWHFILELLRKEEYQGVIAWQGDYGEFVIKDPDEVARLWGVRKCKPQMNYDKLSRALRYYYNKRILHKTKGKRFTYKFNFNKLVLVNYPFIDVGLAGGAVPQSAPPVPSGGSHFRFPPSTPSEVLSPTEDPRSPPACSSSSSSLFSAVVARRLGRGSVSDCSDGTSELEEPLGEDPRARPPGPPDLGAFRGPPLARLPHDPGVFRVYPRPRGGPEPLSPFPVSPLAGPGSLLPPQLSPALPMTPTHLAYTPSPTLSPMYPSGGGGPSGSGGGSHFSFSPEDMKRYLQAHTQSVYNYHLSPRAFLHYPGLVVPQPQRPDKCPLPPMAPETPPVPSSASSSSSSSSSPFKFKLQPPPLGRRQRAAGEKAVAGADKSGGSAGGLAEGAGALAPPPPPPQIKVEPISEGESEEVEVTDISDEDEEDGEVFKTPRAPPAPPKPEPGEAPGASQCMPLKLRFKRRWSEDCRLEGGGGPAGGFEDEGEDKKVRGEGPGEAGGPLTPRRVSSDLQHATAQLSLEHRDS
The settings on record: protein: recombinant; tags: N-terminal GST; dsDNA, one strand shown. In outline: as §1

The next assay deals with T7, ETV3L (Homo sapiens, UniProt Q6ZN32 1-361).
T7 sequence: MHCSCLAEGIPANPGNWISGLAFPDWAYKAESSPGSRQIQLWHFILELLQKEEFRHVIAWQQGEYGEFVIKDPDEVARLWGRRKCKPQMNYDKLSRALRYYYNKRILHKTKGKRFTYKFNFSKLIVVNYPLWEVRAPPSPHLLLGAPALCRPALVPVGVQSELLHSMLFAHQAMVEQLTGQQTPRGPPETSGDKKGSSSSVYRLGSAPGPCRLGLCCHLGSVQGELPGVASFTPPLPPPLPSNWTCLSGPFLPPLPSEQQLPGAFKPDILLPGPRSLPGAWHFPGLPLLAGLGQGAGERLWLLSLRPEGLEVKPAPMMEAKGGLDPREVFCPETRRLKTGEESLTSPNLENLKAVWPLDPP
The following applies: protein: recombinant; tags: N-terminal GST; dsDNA, one strand shown. Summed up: as §1

Another assay deals with T8, ETS2 (Homo sapiens, UniProt P15036 1-469).
T8 sequence: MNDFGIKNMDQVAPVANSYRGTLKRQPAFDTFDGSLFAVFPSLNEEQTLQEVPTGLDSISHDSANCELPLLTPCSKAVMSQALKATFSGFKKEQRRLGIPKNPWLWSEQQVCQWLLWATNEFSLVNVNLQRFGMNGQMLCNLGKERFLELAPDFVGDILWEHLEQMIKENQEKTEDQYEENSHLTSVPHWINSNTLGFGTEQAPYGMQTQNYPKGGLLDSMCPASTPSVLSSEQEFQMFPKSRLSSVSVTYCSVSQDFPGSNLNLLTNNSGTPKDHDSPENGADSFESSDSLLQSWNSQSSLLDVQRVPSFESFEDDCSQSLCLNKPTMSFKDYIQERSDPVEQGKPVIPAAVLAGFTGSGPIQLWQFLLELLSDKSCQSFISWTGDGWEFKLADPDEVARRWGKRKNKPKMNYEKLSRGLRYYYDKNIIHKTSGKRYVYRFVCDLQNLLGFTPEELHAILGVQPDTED
The settings on record: protein: recombinant; tags: N-terminal GST; dsDNA, one strand shown. In outline: as §1

The next assay deals with T9, SPDEF (Homo sapiens, UniProt O95238 1-335).
T9 sequence: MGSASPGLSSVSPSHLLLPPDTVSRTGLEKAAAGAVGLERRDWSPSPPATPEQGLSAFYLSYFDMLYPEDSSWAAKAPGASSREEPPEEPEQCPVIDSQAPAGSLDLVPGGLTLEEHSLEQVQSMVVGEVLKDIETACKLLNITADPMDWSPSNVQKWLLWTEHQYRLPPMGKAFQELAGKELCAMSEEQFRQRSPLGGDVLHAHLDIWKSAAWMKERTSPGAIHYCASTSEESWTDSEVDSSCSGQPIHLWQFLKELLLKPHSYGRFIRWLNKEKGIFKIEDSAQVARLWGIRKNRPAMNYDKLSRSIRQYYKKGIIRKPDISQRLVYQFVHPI
The settings on record: protein: recombinant; tags: N-terminal GST; dsDNA, one strand shown. Summed up:
as §1

In a further assay the target is T10, ETV7 (Homo sapiens, UniProt Q9Y603 1-341).
T10 sequence: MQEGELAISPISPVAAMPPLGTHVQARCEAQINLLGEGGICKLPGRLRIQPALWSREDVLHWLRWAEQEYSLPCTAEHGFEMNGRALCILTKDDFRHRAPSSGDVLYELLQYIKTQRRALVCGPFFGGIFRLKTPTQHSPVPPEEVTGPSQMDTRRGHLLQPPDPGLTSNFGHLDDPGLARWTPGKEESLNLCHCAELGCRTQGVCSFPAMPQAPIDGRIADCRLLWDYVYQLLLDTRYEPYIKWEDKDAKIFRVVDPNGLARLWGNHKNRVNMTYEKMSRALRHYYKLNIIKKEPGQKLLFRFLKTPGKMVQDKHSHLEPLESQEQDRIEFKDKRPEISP
The following applies: protein: recombinant; tags: N-terminal GST; dsDNA, one strand shown. Summed up:
as §1

The target of a further assay is T11, ELF5 (Homo sapiens, UniProt Q9UKW6-2 1-255).
T11 sequence: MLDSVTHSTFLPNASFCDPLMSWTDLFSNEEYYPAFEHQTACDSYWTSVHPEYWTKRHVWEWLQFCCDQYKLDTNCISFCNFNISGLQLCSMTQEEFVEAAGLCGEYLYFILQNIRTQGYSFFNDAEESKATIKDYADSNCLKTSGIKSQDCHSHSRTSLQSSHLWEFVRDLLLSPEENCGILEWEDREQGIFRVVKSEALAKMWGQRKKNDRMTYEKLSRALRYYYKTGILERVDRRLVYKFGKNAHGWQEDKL
The following applies: protein: recombinant; tags: N-terminal GST; dsDNA, one strand shown. In outline:
as §1

In a further assay the target is T12, ETV3 (Homo sapiens, UniProt P41162-2 1-143).
T12 sequence: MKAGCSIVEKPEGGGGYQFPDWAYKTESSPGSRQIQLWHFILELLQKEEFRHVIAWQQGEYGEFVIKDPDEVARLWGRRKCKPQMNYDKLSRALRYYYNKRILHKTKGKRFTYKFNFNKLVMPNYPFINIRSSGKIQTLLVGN
The following applies: protein: recombinant; tags: N-terminal GST; dsDNA, one strand shown. Summed up:
as §1

The target in a further assay is ETV6 (Homo sapiens, UniProt P41212 1-452). The following applies: protein: recombinant; tags: N-terminal GST; dsDNA, one strand shown. In outline:
as §1

Sequence of ETV5 (P41161 whole entry): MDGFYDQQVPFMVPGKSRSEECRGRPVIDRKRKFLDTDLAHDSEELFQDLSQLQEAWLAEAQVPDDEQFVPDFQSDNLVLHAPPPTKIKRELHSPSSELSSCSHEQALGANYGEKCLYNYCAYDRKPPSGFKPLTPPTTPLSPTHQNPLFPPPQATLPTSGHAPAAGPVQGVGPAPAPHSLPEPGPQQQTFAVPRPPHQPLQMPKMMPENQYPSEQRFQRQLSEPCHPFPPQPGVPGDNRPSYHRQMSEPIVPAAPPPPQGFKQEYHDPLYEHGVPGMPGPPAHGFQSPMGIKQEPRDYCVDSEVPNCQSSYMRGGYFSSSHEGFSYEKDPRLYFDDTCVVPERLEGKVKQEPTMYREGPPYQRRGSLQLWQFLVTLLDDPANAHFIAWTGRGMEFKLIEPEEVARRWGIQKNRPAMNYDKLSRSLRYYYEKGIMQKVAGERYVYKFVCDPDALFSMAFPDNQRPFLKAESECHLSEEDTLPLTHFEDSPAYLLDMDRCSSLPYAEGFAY
Sequence of HSF1 (Q00613 whole entry): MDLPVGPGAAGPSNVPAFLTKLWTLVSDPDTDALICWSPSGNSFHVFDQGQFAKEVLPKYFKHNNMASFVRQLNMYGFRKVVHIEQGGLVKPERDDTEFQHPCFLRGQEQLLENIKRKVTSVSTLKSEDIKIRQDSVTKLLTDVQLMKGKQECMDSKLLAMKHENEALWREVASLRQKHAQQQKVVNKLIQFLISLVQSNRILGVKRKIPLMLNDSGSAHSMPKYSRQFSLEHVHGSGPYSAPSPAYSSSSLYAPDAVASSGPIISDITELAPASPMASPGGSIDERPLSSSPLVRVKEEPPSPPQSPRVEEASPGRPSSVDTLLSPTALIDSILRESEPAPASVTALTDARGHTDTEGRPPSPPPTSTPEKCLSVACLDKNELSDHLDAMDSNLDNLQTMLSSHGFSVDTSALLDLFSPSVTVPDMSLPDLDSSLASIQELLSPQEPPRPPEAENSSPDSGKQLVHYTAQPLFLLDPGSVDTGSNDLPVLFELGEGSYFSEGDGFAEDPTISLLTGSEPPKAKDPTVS
Sequence of ETV6 (P41212 whole entry): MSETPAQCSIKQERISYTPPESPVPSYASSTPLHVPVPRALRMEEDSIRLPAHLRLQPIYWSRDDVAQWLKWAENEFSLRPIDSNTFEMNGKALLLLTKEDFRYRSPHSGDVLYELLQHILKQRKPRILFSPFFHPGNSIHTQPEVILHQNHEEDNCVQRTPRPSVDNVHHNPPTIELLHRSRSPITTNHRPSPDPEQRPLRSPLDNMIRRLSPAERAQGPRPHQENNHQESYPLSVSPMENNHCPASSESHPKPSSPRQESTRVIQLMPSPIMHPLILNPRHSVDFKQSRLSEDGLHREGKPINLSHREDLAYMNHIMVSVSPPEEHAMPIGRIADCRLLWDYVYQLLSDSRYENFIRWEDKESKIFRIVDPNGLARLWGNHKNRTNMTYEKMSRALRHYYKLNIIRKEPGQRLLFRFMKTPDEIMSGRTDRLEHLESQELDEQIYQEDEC
Sequence of ELF4 (Q99607 whole entry): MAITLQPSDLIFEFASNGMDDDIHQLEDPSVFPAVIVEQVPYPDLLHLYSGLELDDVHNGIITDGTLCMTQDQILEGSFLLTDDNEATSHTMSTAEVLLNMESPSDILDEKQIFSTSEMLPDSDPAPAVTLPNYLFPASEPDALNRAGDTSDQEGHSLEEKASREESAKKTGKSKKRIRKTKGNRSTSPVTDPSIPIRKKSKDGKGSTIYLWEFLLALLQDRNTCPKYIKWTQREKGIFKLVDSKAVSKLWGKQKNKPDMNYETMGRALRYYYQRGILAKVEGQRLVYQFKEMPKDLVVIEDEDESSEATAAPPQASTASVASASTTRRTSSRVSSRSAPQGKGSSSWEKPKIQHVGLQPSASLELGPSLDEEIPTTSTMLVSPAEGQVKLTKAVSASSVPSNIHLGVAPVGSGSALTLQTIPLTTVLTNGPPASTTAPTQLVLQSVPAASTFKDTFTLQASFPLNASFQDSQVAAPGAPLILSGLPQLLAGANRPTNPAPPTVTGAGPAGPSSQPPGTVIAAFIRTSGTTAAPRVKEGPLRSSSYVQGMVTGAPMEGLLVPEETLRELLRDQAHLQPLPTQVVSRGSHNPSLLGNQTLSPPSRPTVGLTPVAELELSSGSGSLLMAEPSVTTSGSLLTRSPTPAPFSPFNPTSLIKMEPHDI
Sequence of ETV1 (P50549 whole entry): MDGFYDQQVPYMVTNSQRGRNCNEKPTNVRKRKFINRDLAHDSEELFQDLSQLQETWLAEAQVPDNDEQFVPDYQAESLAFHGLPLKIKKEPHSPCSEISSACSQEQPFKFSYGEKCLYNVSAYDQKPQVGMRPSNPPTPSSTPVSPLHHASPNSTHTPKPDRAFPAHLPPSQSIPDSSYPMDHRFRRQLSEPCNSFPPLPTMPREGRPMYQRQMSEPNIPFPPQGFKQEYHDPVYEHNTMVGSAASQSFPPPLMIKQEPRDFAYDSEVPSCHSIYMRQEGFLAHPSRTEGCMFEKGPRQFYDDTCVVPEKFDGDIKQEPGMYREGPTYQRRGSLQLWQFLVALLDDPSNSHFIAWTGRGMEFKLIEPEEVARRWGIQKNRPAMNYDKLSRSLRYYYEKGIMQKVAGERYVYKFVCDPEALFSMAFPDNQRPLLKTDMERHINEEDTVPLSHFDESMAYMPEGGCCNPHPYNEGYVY

Take TTTGCC: the binding signal with FEV is 1.26 fold enrichment (6-mer frequency, TF over GST control); with ETV5 it was 1.26 fold enrichment (6-mer frequency, TF over GST control); with HSF1 it was 1.24 fold enrichment (6-mer frequency, TF over GST control); with SPIC it was 1.31 fold enrichment (6-mer frequency, TF over GST control); with ELF4, 1.29 fold enrichment (6-mer frequency, TF over GST control); with ELK4, 1.37 fold enrichment (6-mer frequency, TF over GST control). For the same sequence, the binding signal in the assay with ETV2 is 1.29 fold enrichment (6-mer frequency, TF over GST control); in the assay with ELF3, 1.47 fold enrichment (6-mer frequency, TF over GST control); in the assay with CRX, 1.32 fold enrichment (6-mer frequency, TF over GST control); in the assay with ETV1, 1.33 fold enrichment (6-mer frequency, TF over GST control); in the assay with ERF it was 1.31 fold enrichment (6-mer frequency, TF over GST control); with ETV3L, 1.2 fold enrichment (6-mer frequency, TF over GST control). The binding signal with ETS2 is 1.32 fold enrichment (6-mer frequency, TF over GST control); with SPDEF it was 1.21 fold enrichment (6-mer frequency, TF over GST control); with ETV7, 1.26 fold enrichment (6-mer frequency, TF over GST control); with ELF5 it was 1.2 fold enrichment (6-mer frequency, TF over GST control); with ETV3 it was 1.32 fold enrichment (6-mer frequency, TF over GST control); with ETV6, 1.11 fold enrichment (6-mer frequency, TF over GST control).
